Assay results published in the supplement of paper PMC9925115.
Counter-ions that a name gives are not always drawn. ± gives the uncertainty stated by the source.

test system: FLX1; assay: cell viability z-score within plate (CellTiter-Glo), mean of 3 biological replicates; higher = higher viability relative to plate (less growth inhibition); settings: 2 µM; time (hr): 120
Method: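 FLX1 fibrolamellar carcinoma cells (DNAJB1-PRKACA fusion), 600 cells/well in 384-well plates, treated with a Selleck kinase inhibitor library (L1200) at 2 uM for 5 days (120 hr); viability by CellTiter-Glo. A z-score was computed within each plate and averaged over three biological replicates.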

Row | SMILES | cell viability z-score within plate
1 | O=C1NCCc2[nH]c(-c3ccncc3)cc21 | 0.309 ± 0.59
2 | N#CC(=C(/N)Sc1ccccc1N)/C(C#N)=C(\N)Sc1ccccc1N | -1.01 ± 0.4
3 | CCOc1cc(C(=O)N2CCC(N3CCN(C)CC3)CC2)ccc1Nc1ncc2c(n1)N(C1CCCC1)c1ccccc1C(=O)N2C | 0.444 ± 0.17
4 | OCCn1cc(-c2ccc3c(c2)CC/C3=N\O)c(-c2ccncc2)n1 | 0.788 ± 0.054
5 | CN1CCCN(C(=O)c2cccc(-c3ccc(/C=C4/C(=O)Nc5ccc(Cl)cc54)o3)c2)CC1 | 0.408 ± 0.47
6 | Cn1c(=O)c(F)c(Nc2ccc(I)cc2F)c2c(=O)n(C[C@@H](O)CO)cnc21 | 1.04 ± 0.62
7 | CNc1nc(Nc2cnn([C@H]3CCN(C4COC4)C[C@@H]3F)c2Cl)ncc1C(F)(F)F | -0.856 ± 0.51
8 | CS(=O)(=O)N1CCc2c(-c3cnc(N)nc3)nc(N3CCOCC3)nc21 | 0.617 ± 0.29
9 | Cc1ccccc1CN1C2=NCCN2C(=O)C2=C1CCN(Cc1ccccc1)C2 [TIC10 Analogue] | 0.481 ± 0.4
10 | O=c1c(-c2ccc(O)cc2)coc2cc(O)cc(O)c12 [Genistein] | -0.148 ± 0.52
11 | CCN1CCN(Cc2ccc(Nc3ncc(F)c(-c4cc(F)c5nc(C)n(C(C)C)c5c4)n3)nc2)CC1 | 0.939 ± 0.8
12 | Cn1cc(/C=C2\C(=O)Nc3cccnc32)c2ccccc21 | 0.84 ± 0.29
13 | COc1cc2ncnc(Nc3ccc(F)c(Cl)c3)c2cc1OCCCN1CCOCC1 [Gefitinib (ZD1839)] | -1.17 ± 1.2
14 | COc1ccc(COc2cc3oc(=O)c4cc(C(C)O)ccc4c3cc2OC)cc1 (stereo not given) [Palomid 529 (P529)] | 0.0682 ± 0.42
15 | Cc1nc(N)sc1-c1ccnc(Nc2ccc(N3CCOCC3)cc2)n1 | 0.352 ± 0.28
16 | N#Cc1c(Oc2ccc(F)c(NC(=O)Cc3cccc(C(F)(F)F)c3)c2)ccc2nc(NC(=O)C3CC3)sc12 | 0.529 ± 0.94
17 | Cc1cc(F)c(Nc2ncnc3cc(OCc4ccccc4)ccc23)cc1O | -0.328 ± 0.22
18 | COc1cc2ncnc(Nc3ccc(Cl)cc3F)c2cc1OC | 1.18 ± 0.67
19 | COc1cc2ncnc(Oc3ccc(CC(=O)Nc4cnn(C(C)C)c4)cc3)c2cc1OC | -0.525 ± 0.26
20 | Cc1cc2c(F)c(Oc3ncnn4cc(OC[C@@H](C)O)c(C)c34)ccc2[nH]1 | -1.45 ± 0.81

Row | SMILES | cell viability z-score within plate
21 | Nc1ncnc2c1c(-c1cnc3[nH]ccc3c1)nn2C1CCCC1 | -0.241 ± 0.65
22 | O=c1ccc2ccc(O)c(O)c2o1 [Daphnetin] | 1.53 ± 0.8
23 | O=C(Nc1cccc(Nc2ncc(Br)c(NCCc3cnc[nH]3)n2)c1)N1CCCC1 | 0.384 ± 0.1
24 | O=C1Nc2ccc(I)cc2/C1=C/c1cc(Br)c(O)c(Br)c1 | 1.53 ± 0.35
25 | COc1cc2nccc(Oc3ccc(NC(=O)Nc4cc(C)on4)c(Cl)c3)c2cc1OC [Tivozanib (AV-951)] | -0.573 ± 0.16
26 | Cc1cc(C(=O)NOCCO)c(Nc2ccc(I)cc2F)n(C)c1=O | 0.132 ± 0.35
27 | COCCOc1ccc2c(c1)ncn2-c1ccc2cccc(N3CCC(N)CC3)c2n1 | 0.546 ± 0.4
28 | COc1cc(N2CCC(N)CC2)ccc1Nc1ncc(Cl)c(-c2c[nH]c3ccccc23)n1 | -0.695 ± 0.23
29 | C[C@@H]1CN(CC(=O)Nc2ccc3c(c2)Cc2cccc(-c4cc(=O)cc(N5CCOCC5)o4)c2S3)C[C@H](C)O1 | 0.915 ± 0.16
30 | Cn1cc(-c2ccc3ncc(Cc4ccc5ncccc5c4)n3n2)cn1 | 0.137 ± 0.93
31 | CN1CC[C@H](c2c(O)cc(O)c3c(=O)cc(-c4ccccc4Cl)oc23)[C@H](O)C1 [Flavopiridol HCl] | 0.894 ± 0.42
32 | C#Cc1cccc(Nc2ncnc3cc(OCCOC)c(OCCO)cc23)c1 | -0.584 ± 1.3
33 | COc1cc(Nc2ncc(F)c(Nc3ccc4c(n3)N(COP(=O)(O)O)C(=O)C(C)(C)O4)n2)cc(OC)c1OC [Fostamatinib (R788)] | 0.458 ± 0.74
34 | Cn1cnc(N)c2ncnc1-2 [3-Methyladenine (3-MA)] | 0.219 ± 0.67
35 | Oc1c2ccccc2c2c3c(cccc13)N=N2 | 0.48 ± 0.65
36 | CCc1ccc(/C=C2/SC(=S)NC2=O)cc1 | 0.872 ± 0.44
37 | O=C(Nc1ccc(-c2ccnc(Nc3ccc(N4CCOCC4)cc3)n2)cc1)C1CCCN1 (stereo not given) | 0.342 ± 0.56
38 | O=C(Nc1cc(C(F)(F)F)cc(C(F)(F)F)c1)c1cc(Cl)ccc1O | -0.692 ± 0.5
39 | CCCNC(=O)Nc1ccc(Oc2ncnc3cc(OC)c(OC)cc23)cc1Cl | 0.704 ± 0.077
40 | O=C1NC(=O)C(c2ccccc2[N+](=O)[O-])=C1Nc1ccc(O)c(Cl)c1 | 0.229 ± 0.58
